This is an account of results in PubChem BioAssay (NCI).

Some test systems named below: RPMI-8226 leukemia; OVCAR-8 ovarian; OVCAR-5 ovarian; OVCAR-4 ovarian; SK-OV-3 ovarian; IGROV1 ovarian; OVCAR-3 ovarian; HS 578T breast; NCI/ADR-RES ovarian; T-47D breast; BT-549 breast; SW-620 colon; MCF7 breast; HCT-116 colon; HCC-2998 colon; KM12 colon; MDA-MB-468 breast.
Holding throughout (experiment): NCI-60 one-dose screen, 48 h (100 = growth as untreated, 0 = no growth, -100 = all killed)
In a further assay the test system is SR leukemia. The settings on record: 10 µM unless noted.
In a further assay the test system is MDA-MB-435 melanoma. The settings on record: 10 µM unless noted.

The panel holds about 83,000 compounds, 20% with a hit somewhere; the sample as a whole holds those more often.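 Testing used 96-well plates and a 48-hour single-concentration exposure. Example: -40 means 40% of the starting cells died.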 A number with no mark means an inactive call. The source made the active and inactive calls. The calls were made as follows: active = growth percent below 10; inactive = the rest.

Regarding `CC/C(=C(/c1ccc(O)cc1)c1ccc(OCCN(C)C(=O)CCOCCNC(=O)Cc2ccc3c(c2)CN([C@@H]2CCC(=O)NC2=O)C3=O)cc1)c1ccccc1`, the growth in the assay on RPMI-8226 leukemia (1 µM) was 88%; in the assay with RPMI-8226 leukemia (10 µM), 78.3%; in the assay with OVCAR-8 ovarian (1 µM), 87.8%; in the assay on OVCAR-8 ovarian (10 µM) it was 34.7%; with OVCAR-5 ovarian (1 µM) it was 97.5%; in the assay on OVCAR-5 ovarian (10 µM), 86.7%. Moreover, the growth is 102% in the assay on OVCAR-4 ovarian (1 µM); 75.7% in the assay with OVCAR-4 ovarian (10 µM); 88.7% with SK-OV-3 ovarian (1 µM); 79.6% in the assay on SK-OV-3 ovarian (10 µM); 57.5% in the assay on IGROV1 ovarian (1 µM); 30.4% with IGROV1 ovarian (10 µM). The growth is 102% in the assay on OVCAR-3 ovarian (1 µM); 68.4% with OVCAR-3 ovarian (10 µM); 61.4% in the assay on HS 578T breast (1 µM); 30.4% with HS 578T breast (10 µM); 109% in the assay with NCI/ADR-RES ovarian (1 µM); 99.6% in the assay on NCI/ADR-RES ovarian (10 µM). The growth was 20.9% in the assay on T-47D breast (1 µM); 25% in the assay on T-47D breast (10 µM); -12.9% (active) in the assay with BT-549 breast (1 µM); -25.9% (active) in the assay with BT-549 breast (10 µM); 70.6% in the assay on SW-620 colon (1 µM); 36% in the assay on SW-620 colon (10 µM). Also, the growth in the assay on MCF7 breast (1 µM) was 34.7%; with MCF7 breast (10 µM) it was 31.5%; in the assay on HCT-116 colon (1 µM), 100%; in the assay with HCT-116 colon (10 µM), 92.4%; in the assay with HCC-2998 colon (1 µM), 97.3%; in the assay on HCC-2998 colon (10 µM) it was 78.3%. Further, the growth was 95.3% in the assay with KM12 colon (1 µM), 66.7% with KM12 colon (10 µM), -2.35% (active) with MDA-MB-468 breast (1 µM) and -18.2% (active) with MDA-MB-468 breast (10 µM).
As to `COC(=O)c1cc(C(=O)CBr)n2c1ccc1c3ccccc3ccc12`, the growth was 2.25% (active) in the assay on SR leukemia; 38.7% in the assay on RPMI-8226 leukemia (10 µM unless noted); 31.3% in the assay with OVCAR-8 ovarian (10 µM unless noted); 72.8% with OVCAR-5 ovarian (10 µM unless noted); 101% with OVCAR-4 ovarian (10 µM unless noted); 62% in the assay with SK-OV-3 ovarian (10 µM unless noted). Also, the growth in the assay on IGROV1 ovarian (10 µM unless noted) is 33.5%; in the assay with OVCAR-3 ovarian (10 µM unless noted) it was 103%; with HS 578T breast (10 µM unless noted) it was 61%; in the assay with NCI/ADR-RES ovarian (10 µM unless noted) it was 57.4%; in the assay with T-47D breast (10 µM unless noted) it was 57.7%; in the assay with MDA-MB-435 melanoma, 74.9%. Besides, the growth in the assay on SW-620 colon (10 µM unless noted) was 55.4%; in the assay on MCF7 breast (10 µM unless noted), 6.75% (active); in the assay on HCT-116 colon (10 µM unless noted), 35.6%; in the assay with HCC-2998 colon (10 µM unless noted), 62.5%; with KM12 colon (10 µM unless noted), 84%; in the assay with MDA-MB-468 breast (10 µM unless noted) it was 48.8%.
As for `Cc1cc(N=C(N)c2ccccc2)ccc1OCCCCCCCCn1ccnc1`, the growth in the assay on SR leukemia is 0.698% (active); with OVCAR-5 ovarian (10 µM unless noted), 1.47% (active); with OVCAR-4 ovarian (10 µM unless noted) it was 37.5%; in the assay with SK-OV-3 ovarian (10 µM unless noted) it was 16.7%; in the assay with IGROV1 ovarian (10 µM unless noted), 6.54% (active); with HS 578T breast (10 µM unless noted) it was 13.6%. Further, the growth in the assay with T-47D breast (10 µM unless noted) was 26.4%; in the assay with SW-620 colon (10 µM unless noted), 20%; with MCF7 breast (10 µM unless noted) it was -4.6% (active); in the assay with HCT-116 colon (10 µM unless noted), 11.4%; in the assay with HCC-2998 colon (10 µM unless noted), -32.6% (active); in the assay on MDA-MB-468 breast (10 µM unless noted) it was 2.88% (active).
Turning to `COc1ccc2c(c1)c(-c1cc(N)n3nc(-c4c[nH]c5ccccc45)cc3n1)cn2C`, the growth with SR leukemia is 6.54% (active); in the assay with RPMI-8226 leukemia (10 µM unless noted), -9.07% (active); with OVCAR-8 ovarian (10 µM unless noted), -74.7% (active); in the assay on OVCAR-5 ovarian (10 µM unless noted) it was -69.7% (active); in the assay with OVCAR-4 ovarian (10 µM unless noted), -29.8% (active); with SK-OV-3 ovarian (10 µM unless noted), -55.6% (active). Further, the growth in the assay on IGROV1 ovarian (10 µM unless noted) is -62.4% (active); in the assay with OVCAR-3 ovarian (10 µM unless noted), -71.1% (active); in the assay on HS 578T breast (10 µM unless noted), -17.9% (active); in the assay on NCI/ADR-RES ovarian (10 µM unless noted), -43.3% (active); in the assay on T-47D breast (10 µM unless noted), -63.5% (active); in the assay on MDA-MB-435 melanoma it was -74% (active). The growth with SW-620 colon (10 µM unless noted) was -89.5% (active); in the assay with MCF7 breast (10 µM unless noted), -72% (active); with HCT-116 colon (10 µM unless noted), -85.9% (active); with HCC-2998 colon (10 µM unless noted), -80.6% (active); in the assay on KM12 colon (10 µM unless noted), -74.8% (active); in the assay with MDA-MB-468 breast (10 µM unless noted), -73.8% (active).
On to `CC(C)(C)C(=O)C1CC(C#N)=C2C=Cc3c(ccc4ccccc34)N21` (stereo not given), for which the growth in the assay with SR leukemia was 94.3%; in the assay with RPMI-8226 leukemia (10 µM unless noted) it was 75%; in the assay with OVCAR-8 ovarian (10 µM unless noted) it was 71.2%; in the assay with OVCAR-5 ovarian (10 µM unless noted), 121%; with OVCAR-4 ovarian (10 µM unless noted), 79.3%; in the assay on SK-OV-3 ovarian (10 µM unless noted), 75%. Also, the growth in the assay on IGROV1 ovarian (10 µM unless noted) was 92.9%; in the assay on OVCAR-3 ovarian (10 µM unless noted), 96.3%; with HS 578T breast (10 µM unless noted) it was 30.6%; in the assay with NCI/ADR-RES ovarian (10 µM unless noted) it was 81.9%; with T-47D breast (10 µM unless noted) it was 72.8%; with MDA-MB-435 melanoma, 97.9%. In addition, the growth in the assay on SW-620 colon (10 µM unless noted) is 102%; with MCF7 breast (10 µM unless noted) it was 63%; in the assay on HCT-116 colon (10 µM unless noted), 93.1%; with HCC-2998 colon (10 µM unless noted), 99.7%; with KM12 colon (10 µM unless noted) it was 97%; in the assay with MDA-MB-468 breast (10 µM unless noted), 96.2%.
